Source: PubChem BioAssay
FAS-TE inh: blocks the thioesterase domain of human fatty acid synthase; P49327; recombinant FAS-TE, OMFH fluorogenic substrate, fluorescence endpoint; inhibition, % at 15 µM; actives 0.67% (n = 360,000); AID 602261;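 active = compounds whose normalised, plate-corrected inhibition of enzyme fluorescence in the single-dose primary screen is 50% or more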
aDG glyco up: increases alpha dystroglycan glycosylation; Pro5-aDG cells, alpha-DG glycosylation AlphaScreen (IIH6); 0% Pro5, 100% B10-LARGE cell signal; actives 0.22% (n = 360,000); activation, % at 10 µM; AID 624168;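 active = activation of at least 8% versus controls, or a plate z-score of at least 8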;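 also: Pro5 are CHO cells carrying HIG-tagged alpha-DG that lacks glycosylation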
ADAM17 inh: inhibitors of human ADAM17 | actives 0.83% (n = 370,000) | recombinant ADAM17, EDANS/DABCYL FRET peptide cleavage | inhibition, % at 6.95 µM;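 active = inhibition above the mean of compounds lying between control limits plus 3 SD, set per campaign, cut at about 8.5% in these data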
ADAM10 inh: inhibits human ADAM10. actives 0.62% (n = 370,000). inhibition, % at 7 µM. O14672. AID 720582. recombinant ADAM10, EDANS/DABCYL FRET peptide cleavage, 3 h;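 active = inhibition above a per-campaign cutoff equal to the mean of compounds falling between control-based bounds plus 3 SD, cut at about 20% in these data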
NR3A LBD binder: modulators (binders) of human NR3A ligand-binding domain | NR3A LBD differential scanning fluorimetry, Tm shift; 0% = protein alone, 100% = glycine-bound protein | Tm shift relative to glycine control, % at 25 µM | actives 2.5% (n = 340,000);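 active = melting temperature shift of at least 10% of the positive control shift, at one fixed dose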
FAS-TE conf: FAS thioesterase (human) inhibition, confirmation; inhibition, % at 15 µM; actives 45% (n = 2,300); shares compounds with FAS-TE inh; AID 624325; recombinant FAS-TE, OMFH fluorogenic substrate, fluorescence;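 active = compounds inhibiting the enzyme by at least 50% at 15 µM in any one of the replicates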
A number is an active result; - = inactive; . = no result given. Most compounds without a hit are left out; they make up all but 4% or so of the library.

SMILES	FAS-TE inh	aDG glyco up	ADAM17 inh	ADAM10 inh	NR3A LBD binder	FAS-TE conf
NC(=S)n1[nH]c(-c2ccc([N+](=O)[O-])cc2)c(N=Nc2ccccc2[N+](=O)[O-])c1=O	-	-	-	-	-	.
CCOC(=O)C1=C(O)/C(=C\c2sccc2C)N=C1C	-	-	-	-	-	.
Cc1ccc(OCC(O)CN2CCc3ccccc3C2)c(C)c1 (configuration not stated)	-	-	-	-	-	.
O=C1CCCN1CCCNc1nc2c(S(=O)(=O)c3ccc(Br)cc3)nnn2c2ccccc12	56.6	-	-	-	-	-
O=S(=O)(c1ccc(-c2csc(-c3cccnc3)n2)cc1)N1CCOCC1	79	-	-	-	-	82
CNc1nc2cc([N+](=O)[O-])c([N+](=O)[O-])cc2nc1NC	-	-	-	-	-	.
COC(=O)c1cc(C(=O)OCC(=O)NC(=O)NCc2ccccc2)cc([N+](=O)[O-])c1	-	-	-	-	-	.
CC(C)C(=O)Nc1nnc(SCC(=O)Nc2ccc3c(c2)OCCO3)s1	-	-	-	-	-	.
COc1ccc(NC(=O)CNC(=O)c2cccs2)cc1Cl	-	-	-	-	-	.
COc1ccc(S(=O)(=O)Nc2cccc(-c3ccc(N4CCCCCC4)nn3)c2)cc1OC	54	-	-	-	-	-
Cc1cccc(-c2nc(C#N)c(N3CCCCCC3)o2)c1	-	-	-	-	-	.
CCN(CC)C(=O)CN(C#N)c1nc(Cl)nc(N(C)C)n1	-	-	-	-	-	.
CCN1C(=O)[C@H]2[C@@H](c3ccc(-c4ccc(OC)cc4)c(OC)c3)N3CCCC[C@@]3(C(=O)OC)[C@H]2C1=O	70	-	-	-	-	-
CCOC(=O)C(=O)Nc1ccc(OCc2ccccc2)cc1	-	-	-	-	-	.
CCOc1cc(/C=C/c2ccc3cccc([N+](=O)[O-])c3n2)ccc1OCC(=O)N(C)C	-	-	-	-	-	.
COc1ccc(N2CCN(C(=O)CNC(=O)Cc3ccccc3)CC2)cc1	-	-	-	-	-	.
CC(=O)C(N=Nc1ccccc1)(Sc1nnc(-c2ccccc2)n1-c1ccccc1)C(=O)Nc1ccccc1 (configuration not stated)	79	-	-	-	-	-
CCc1nn(CCCC(=O)N(C)Cc2ccccc2)c(=O)c2cc3occc3n12	-	-	-	-	-	.
COc1ccc(/C=C2\SC(=S)N(CCCC(=O)Nc3ccc(O)cc3)C2=O)cc1	-	-	-	-	-	.
Cc1cc(NC(=O)/C=C/c2cccc(F)c2)n(-c2nc3ccccc3[nH]2)n1	-	-	-	-	-	.
COC(=O)c1ccc(COC(=O)CNC(=O)c2ccc(-c3ccccc3)cc2)cc1	-	-	-	-	-	.
OC[C@@H]1CN(Cc2ccccc2)C[C@H](n2cnc3c(NC4CC4)ncnc32)O1	-	-	-	-	.	.
COc1ccc2cc(/C=N/NC(=O)c3ccc(CN(c4cccc(Cl)c4Cl)S(C)(=O)=O)cc3)c(Cl)nc2c1	69	-	-	-	-	-
COc1cc(/C=N/NC(=O)C(Cc2c[nH]c3ccccc23)NC(=O)OCc2ccccc2)cc([N+](=O)[O-])c1O (configuration not stated)	75	-	9.1	41	-	75
Nc1[nH]c(C(=O)c2ccccc2)c(-c2ccccc2Br)c1C(=O)NCCc1c[nH]c2ccccc12	-	-	-	-	.	.
SMILES	FAS-TE inh	aDG glyco up	ADAM17 inh	ADAM10 inh	NR3A LBD binder	FAS-TE conf
COc1ccccc1N1CCN(c2ccc3c(c2)S(=O)(=O)c2cccc(C(=O)NCc4ccc(F)cc4)c2C3=O)CC1	51	-	-	-	.	-
COC(=O)COc1ccc(-c2nccc(-c3ccc(Br)cc3)n2)cc1	-	-	-	-	-	.
COc1ccccc1C(=O)NCCOc1ccc(C)c(C)c1	-	-	-	-	-	.
COC(=O)[C@]1(Cc2ccccc2)N[C@H](c2ccc(-c3cccc(Cl)c3)c(OC)c2)[C@@H]2C(=O)N(C)C(=O)[C@@H]21	93.4	-	-	-	-	-
Cc1csc(N(C(=O)CCNC(=O)c2ccc([N+](=O)[O-])cc2)c2ccccc2)n1	72	-	-	-	-	78
Cc1cccc(C(=O)OCC(=O)NC2CCCCCCC2)c1	-	-	-	-	-	.
Cc1ccc(S(=O)(=O)Nc2cccc(-c3ccc(N4CCCCCC4)nn3)c2)cc1	59	-	-	-	-	52
O=C(Nc1ccc2c(c1)OCCO2)C(c1cc2ccccc2o1)N1CCN(c2ccc(C(F)(F)F)cn2)CC1 (configuration not stated)	55	-	-	-	.	-
O=C(Nc1ncc2c(n1)-c1ccccc1OC2)c1cccc([N+](=O)[O-])c1	55	-	-	-	-	64
CC(C)c1ccc(S(=O)(=O)c2nnn3c2nc(NCC2CCCO2)c2ccccc23)cc1 (configuration not stated)	74.1	-	.	.	-	79.5
COc1ccc(C(=O)NC(CC(=O)O)c2cc([N+](=O)[O-])ccc2Cl)c(SC)c1 (configuration not stated)	50	-	-	-	-	64
NC(=S)NCc1cccnc1	-	-	-	-	-	.
COC(=O)c1cc(C(=O)OCC(=O)NC2CCCC2)cc([N+](=O)[O-])c1	60.8	-	-	-	-	63.6
O=C(c1ccco1)N1CCN(S(=O)(=O)c2cc(Cl)ccc2Cl)CC1	-	-	-	-	-	.
CCC12CN(C(=O)c3ccc([N+](=O)[O-])cc3)CC(CC)(CN(C(=O)c3ccc([N+](=O)[O-])cc3)C1)C2=O	58	-	-	-	-	-
CC12CCC(=O)N1C(C(=O)N1CCN(S(=O)(=O)c3cccc(C(F)(F)F)c3)CC1)CS2 (configuration not stated)	-	-	-	-	-	.
C=CCn1c(Cc2cccs2)nnc1SCC(=O)c1ccc(F)cc1	-	-	-	-	-	.
Cc1cccc2c1-c1sc(C(=O)NCCCN3CCC(C)CC3)cc1CO2	-	-	-	-	-	.
Cc1ccccc1C(=O)Nc1nc2c(C)csc2c(=O)s1	51	-	-	-	-	-
